Results published in PubChem BioAssay.
A number with no mark means an inactive call. Activity calls are given as the source filed them.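 Rule for the calls: active = thallium flux through the channel raised or lowered by more than 3 SD from vehicle-only wells, actives on both sides; inactive = the rest.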

These molecules were tested against Calcium-activated potassium channel subunit alpha-1 (Homo sapiens) + Leucine-rich repeat-containing protein 26 (Homo sapiens) (UniProt Q12791+Q2I0M4) (assay: modulators of BK channel variants, profiling panel, selectivity assay, cell-based, U2OS BacMam, thallium flux, beta subunits (AID 1259406;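 note: initial slope of Thallos dye fluorescence rise after thallium is added; log ratio against the mean of 0.3% DMSO vehicle wells on the same plate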)). Settings: F380Y/Slo1WT/gamma1, at 30 µM.
Chain of Calcium-activated potassium channel subunit alpha-1 (Homo sapiens) + Leucine-rich repeat-containing protein 26 (Homo sapiens) (Q2I0M4 whole entry, looked up, one chain of several): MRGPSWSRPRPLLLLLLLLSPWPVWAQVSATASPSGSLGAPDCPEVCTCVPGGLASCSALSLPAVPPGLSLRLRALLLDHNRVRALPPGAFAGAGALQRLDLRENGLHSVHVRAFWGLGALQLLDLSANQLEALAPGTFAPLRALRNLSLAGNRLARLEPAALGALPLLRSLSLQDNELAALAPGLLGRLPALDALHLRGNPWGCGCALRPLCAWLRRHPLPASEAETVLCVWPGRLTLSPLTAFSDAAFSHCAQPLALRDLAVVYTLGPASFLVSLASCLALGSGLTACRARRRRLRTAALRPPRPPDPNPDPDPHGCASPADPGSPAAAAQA

Row | Compound | log fold change Tl+ flux
1 | CCOC(=O)c1nn(-c2ccc(C(C)(C)C)cc2)c(=O)c(C#N)c1C | -0.15 (active)
2 | O=C(NC(=O)N1CCCCC1)c1cc(Br)cc(Br)c1 | -0.127 (active)
3 | O=S(=O)(Nc1ccccc1SCc1ccc2nonc2c1)c1cccs1 | -0.142 (active)
4 | NC(=O)CN1C(=O)C(=Cc2ccco2)N=C1c1ccccc1 | -0.015
5 | COc1cc(C(F)(F)F)nc2ccc(C#CCOC(=O)Nc3cccc(Cl)c3)cc12 | -0.0274
6 | Cc1ccc(S(=O)(=O)c2ncsc2SCc2ccc(Cl)cc2Cl)cc1 | 0.00897
7 | NC(=O)c1nnn(-c2ccc([N+](=O)[O-])cc2)c1-c1ccccc1 | 0.0451
8 | CN1c2ccsc2C(=O)C(=NNc2cccc(C(F)(F)F)c2)S1(=O)=O | -0.0208
9 | O=C(OCCSc1sccc1[N+](=O)[O-])c1ccc(Cl)cc1 | -0.0095
10 | CC(C)n1c(SCC(=O)c2ccccc2)nc2cc(Cl)ccc21 | -1.05 (active)
11 | CCOC(=O)c1ccc(OCC#Cc2ccc(C(F)(F)F)cn2)cc1 | -0.0262
12 | CCSc1n[nH]c(=S)s1 | -0.0169
13 | CCC(=NOc1ccc(C(F)(F)F)cn1)c1ccc(-c2ccccc2F)cc1 | -0.0559
14 | Cc1cc(CNCC(O)C(F)(F)F)no1 (centres undefined) | 0.018
15 | COc1cccc(N2CC(=O)N(NC(=O)NC3CCCCC3)CC2=O)c1 | 0.0234
16 | Cc1nn(-c2ccccc2)nc1C(=O)NNC(=O)CSCc1cccc2ccccc12 | -0.0205
17 | Cc1ccc(S(N)(=O)=O)c(I)c1 | -0.0495
18 | O=C(Nc1ccc(OC(F)(F)F)cc1)OC1CN(C(c2ccccc2)c2ccccc2)C1 | -0.134 (active)
19 | COCCCNC1=C(C#N)C(=O)NC(c2cccs2)S1 (centres undefined) | 0.0147
20 | Cn1cnc([N+](=O)[O-])c1Sc1cccs1 | 0.029

Row | Compound | log fold change Tl+ flux
21 | Cc1ncc(CSc2nc(C(C)(C)C)cs2)c(CO)c1O | -0.0352
22 | Cc1cc2c(NC(=O)c3ccccc3C(=O)O)cccc2nn1 | 0.0158
23 | CSc1cc(C(C)(C)C)[nH]n1 | 0.0568
24 | NC(C=Cc1cc(C(F)(F)F)cc(C(F)(F)F)c1)=NOC(=O)c1c(F)cccc1F | -0.0341
25 | O=C(O)c1cccc(CSc2cccs2)c1 | 0.0207
26 | O=C(CC(=O)NNC(=O)c1ccc(F)cc1)NNC(=O)c1ccc(F)cc1 | -0.0103
27 | CN1c2ccccc2C(C)(C)C12C=Cc1cc(Br)cc([N+](=O)[O-])c1O2 (centres undefined) | 0.0283
28 | O=C(O)C(Cc1ccccc1[N+](=O)[O-])=NNc1ccccc1 | 0.0895
29 | Cc1cccc(N=Cc2cc(Cl)cc(Cl)c2O)c1C | 0.078
30 | Cc1c(O)nc2ccccn2c1=O | 0.0423
31 | Cc1cc(NS(=O)(=O)c2ccc(NC(=O)c3nccnc3C(=O)O)cc2)no1 | -0.136 (active)
32 | Fc1cccc(Cl)c1CSc1nccn1-c1cccnc1 | 0.00834
33 | Cc1cc(-c2nn(C)c(=O)c3ccccc23)cc(C)c1O | -0.0365
34 | CC(C)(C)OC(=O)N1CCC(c2nc(-c3ccc(Cl)s3)cs2)CC1 | -0.0565
35 | N#CC(CCC(=O)O)(CCC(=O)O)S(=O)(=O)c1ccccc1 | 0.0235
36 | CC(C)(C)NC(=O)NCCO | -0.0499
37 | CC(C)(C)c1cc2nc(C(F)(F)F)cc(NN=Cc3ccccc3)n2n1 | -0.0501
38 | O=C1NC2CC2N1C(=O)OCc1ccccc1 (centres undefined) | -0.0415
39 | Clc1ccc(Sc2cn[nH]c2-c2ccc3c(c2)OCCO3)cc1 | -0.102
